SMILES strings stand for the structures. The panel holds about 83,000 compounds, 20% with a hit somewhere; the sample as a whole holds those more often.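 Interpretation: 100, growth as untreated; towards 0, rising growth inhibition; 0, no net growth; 0 to -100, cell death. Compounds scoring below 10 were considered active.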 Calls of active or inactive are those of the source.

The assay has as its system HL-60(TB) leukemia. Nature of the assay: NCI-60 one-dose screen, 48 h (100 = growth as untreated, 0 = no growth, -100 = all killed). Conditions: 10 µM unless noted.
Consider `O=C(NOCCO)c1ccc2cncn2c1Nc1ccc(I)cc1F`, for which the growth is 23.5% (inactive). For `CN(C)C/C=C/C(=O)Nc1cc2c(Nc3cccc(Cl)c3F)ncnc2cc1OCCOC(F)F` the value was 43.2% (inactive); for `CN1CCN(C(=O)c2c3c(n4ccccc24)C(=O)c2ncccc2C3=O)CC1`, 53.4% (inactive); for `c1cc2nc(-c3cn[nH]c3)c3c(c2cc1-c1cn[nH]c1)C1CCC3C1` (stereo not given), 84.3% (inactive).

For the compound `N#C/C(=C\c1ccc(-c2ccccc2)o1)c1nc(-c2ccco2)cs1`, the growth is 99.3% (inactive). As for `CN(C)CCN=c1nc2c(c(N)n1-c1ccccc1)c(=S)n(-c1ccccc1)c(=S)n2-c1ccccc1`, the figure is 36.6% (inactive); as for `O=C(CCN1C(=O)c2ccccc2C1=O)Nc1ccc(Cl)cc1`, 105% (inactive); as for `O=C1c2ccccc2OC=C(c2ccccc2)N1CCCCN1CCCCC1`, 58.1% (inactive). As for `C/C(=N\Nc1nc(C)cs1)c1cc2ccccc2o1`, the figure is 83.4% (inactive); as for `CC(=O)Nc1scc[n+]1Cc1ccccc1`, 55.3% (inactive).

Turning to `CC(C)(C)OC(=O)CN1CCc2c(sc3ncnc(N4CCN(c5ccc(F)cc5)CC4)c23)C1`, the growth was 99.5% (inactive).

As to `O=[N+]([O-])c1cc(Br)c2cccc3c2c1CC3`, the growth is 94.4% (inactive). Regarding `CC(CCC(=O)O)(NC(=O)c1ccc([N+](=O)[O-])cc1)C(=O)O` (stereo not given), the growth was 94.9% (inactive). As for `Cc1ncc(C#N)c(N)n1`, the figure is 109% (inactive); as for `N#CSCc1cc(Cl)c(CSC#N)cc1Cl`, 22.1% (inactive); as for `CCn1cc(CNc2ccc(C(=O)Nc3ccc4ccccc4c3)cc2)c(C)n1`, 79.8% (inactive). For `CC(=O)N1N=C(c2ccc(Nc3nc(Nc4ccc(F)cc4)nc(Nc4ccc(F)cc4)n3)cc2)CC1c1ccccc1` (stereo not given) the value was 83% (inactive); for `CCCCCCCCCCN1CCC(N2CCCCC2)CC1`, -57.7% (active).

As for `CC(C)(N)CO[C@H]1C[C@H]2CC[C@@]1(C)C2(C)C`, the growth was 111% (inactive). For `COc1ccc(-c2c3c(nn2-c2ccc(N)cc2)CCc2cnoc2-3)cc1OC` the value was 93.1% (inactive); for `COc1cc(N2C(=O)c3nccnc3C2=O)cc(OC)c1OC`, 90.3% (inactive); for `COc1ccc(N(C)c2nc(Cl)nc3cnn(C)c23)cc1`, -4.95% (active). As for `N[C@@H]1CCCN(c2c(/C=C3\SC(=O)NC3=O)cccc2-c2ccccc2)C1`, the figure is 26.5% (inactive); as for `Nc1nc2ncc(CCNc3ccc(C(=O)O)cc3)nc2c(=O)[nH]1`, 58.2% (inactive). For the compound `CC(=O)OCCO`, the growth is 105% (inactive).

`O=Nc1ccccc1N=O`: the growth is 78.3% (inactive). As for `CCCCCCCCCCCCN1C(C)=CS/C1=C\C=C\c1scc(C)[n+]1CCCCCCCCCCCC`, the figure is -32.3% (active); as for `COc1ccc([N+](=O)[O-])c(/C=C/C(=O)c2ccccn2)c1`, 88.9% (inactive); as for `COc1ccc(C(=O)COc2cccc(/C=C3\CSc4ccc(Cl)cc4C3=O)c2)cc1`, 81.8% (inactive).

Turning to `CCCCCCC(C)(O)c1ccccc1` (stereo not given), the growth was 94.6% (inactive).

Regarding `Cc1nc2ccccc2c(C(=O)O)c1O`, the growth is 186% (inactive). As for `CCC12CCC[N+]3([O-])CCC4(C(=Nc5ccccc54)C(O)(C(=O)OC)C1)C23` (stereo not given), the figure is 124% (inactive); as for `CC(=O)NNC(=S)/N=C\C(C(=O)c1ccccc1)=C(/O)c1ccccc1`, 103% (inactive); as for `Nc1ncc(-c2cnn(C3CCNCC3)c2)cc1-c1nc2cc(Cl)ccc2o1`, -71.3% (active).

`COc1cc2ncnc(Nc3ccc(S(=O)(=O)Nc4cc(C)on4)cc3)c2cc1OCCCN1CCN(c2ccc(F)cc2)CC1`: the growth is 112% (inactive). As for `CCN(CC)CCCC(C)Nc1ccc2ccc(Cl)cc2n1` (stereo not given), the figure is 101% (inactive); as for `COC(=O)Nc1nc2ccc(C(=O)c3cccc(I)c3)cc2[nH]1`, -41.7% (active). As for `Cn1ccc2c3c(ccc21)CC3=O`, the figure is 113% (inactive); as for `COc1ccc(Cn2cc3c(c2-c2cc(OC)c(OC)c(OC)c2)CCc2cnoc2-3)cc1N`, 5.54% (active).

`O=C1CCC2=C3C4CCCCC4C(=O)C4CCCC(OC2C1)C34` (stereo not given): the growth was -17.1% (active).

The values above are taken from PubChem BioAssay (NCI).
